Measurements reported in the supplement of paper PMC12494721.
Structures can show the parent of a compound that is named as a salt. Values without a mark were called inactive.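 Rule for the calls: for the amine columns active = adjusted P below 0.05 in both replicates with a change the same way and a mean fold change under 0.8 or over 1.25; inactive = the rest.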

test system: Escherichia coli IAI1; test: fold change of Putrescine concentration vs plate DMSO controls (fold change (ratio)); higher = more amine produced, active = hit call of the paper (significant change in both replicates, either direction); conditions: 20 µM; incubation time: 27 h, anaerobic, 37 °C
Summary of the method: (§1)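 Anaerobic mGAM cultures of four gut bacterial strains were grown at 37 °C for 27 h in 80 µL wells, starting at OD 0.1 before 1:1 dilution. Compounds were at 20 µM final (sweeteners 50 µM). Whole cultures were extracted with cold acetonitrile/methanol containing 0.1% formic acid and centrifuged. Amines were quantified by LC–triple-quadrupole MS (dynamic MRM) against external calibration curves and drift-corrected within batch. Each value is the fold change versus plate DMSO controls, averaged over 2 biological replicates.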

Compound	fold change of Putrescine concentration
CS(=O)(=O)NC(=O)c1cc(Oc2ccc(C(F)(F)F)cc2Cl)ccc1[N+](=O)[O-]	1.04
C#C[C@]1(O)C=C[C@H]2[C@@H]3CCC4=CC(=O)CC[C@@H]4[C@H]3CC[C@@]21CC [Gestodene]	1.02
ClC1C(Cl)C(Cl)C(Cl)C(Cl)C1Cl (centres undefined)	1
CCOC(=O)OC1=C(c2cc(C)ccc2C)C(=O)N[C@]12CC[C@@H](OC)CC2	1
N#Cc1cc(Br)c(O)c(Br)c1	1.23
O=C(CCCN1CCC2(CC1)C(=O)NCN2c1ccccc1)c1ccc(F)cc1 [Spiperone]	1.02
CNC(=O)Oc1cccc(/N=C/N(C)C)c1	0.96
CN(C)C(CSS(=O)(=O)O)CSS(=O)(=O)O	1.04
CN1[C@@H]2C[C@@H](OC(=O)[C@H](CO)c3ccccc3)C[C@H]1[C@@H]1O[C@@H]12 [Scopolamine hydrochloride]	1.17
COP(=S)(OC)Oc1nc(Cl)c(Cl)cc1Cl	0.986
C#CCN(C)[C@H](C)Cc1ccccc1 [Selegiline hydrochloride]	1.07
C[N+]1(C)CCCC(OC(=O)C(O)(c2ccccc2)c2ccccc2)C1 (centres undefined) [Mepenzolate bromide]	0.871
CCNc1nc(Cl)nc(NC(C)C)n1	0.961
CCc1cc(C)cc(CC)c1-c1c(OC(=O)C(C)(C)C)n2n(c1=O)CCOCC2	1.02
COP(=O)(NC(C)=O)SC (centres undefined)	1.02
CC[C@H]1CCC[C@H](O[C@H]2CC[C@H](N(C)C)[C@@H](C)O2)[C@@H](C)C(=O)C2=C[C@@H]3[C@@H](C=C(C)[C@@H]4C[C@@H](O[C@@H]5O[C@@H](C)[C@H](OC)[C@@H](OC)[C@H]5OC)C[C@@H]34)[C@@H]2CC(=O)O1.CC[C@H]1CCC[C@H](O[C@H]2CC[C@H](N(C)C)[C@@H](C)O2)[C@@H](C)C(=O)C2=C[C@H]3[C@@H]4C[C@H](O[C@@H]5O[C@@H](C)[C@H](OC)[C@@H](OC)[C@H]5OC)C[C@H]4C=C[C@H]3C2CC(=O)O1	1.02
C[C@@H]1C[C@@H]([C@H](O)CC2CC(=O)NC(=O)C2)C(=O)[C@@H](C)C1 [Cycloheximide]	1.06
c1ccc2c(c1)cc1ccc3cccc4ccc2c1c34 [Benzo[a]pyrene]	0.977
N#Cc1sc2c(=O)c3ccccc3c(=O)c=2sc1C#N	1.02

Compound	fold change of Putrescine concentration
Cc1cccc2sc3nncn3c12	0.99
CCC1(C)CC(=O)NC(=O)C1 [Bemegride]	0.985
CCOP(=S)(OCC)Oc1cc(C)nc(C(C)C)n1	1
CN1CCN(C(=O)OC2c3nccnc3C(=O)N2c2ccc(Cl)cn2)CC1 (centres undefined) [Zopiclone]	0.98
CO[C@]12C[C@@H](COC(=O)c3cncc(Br)c3)CN(C)[C@@H]1Cc1cn(C)c3cccc2c13 [Nicergoline]	0.98
CCOP(=S)(OCC)Oc1nc(Cl)c(Cl)cc1Cl	0.986
C[N+](C)(C)CCCCCCCCCC[N+](C)(C)C [Decamethonium bromide]	0.923
C[C@]12COC(=O)C[C@@H]1CC[C@@H]1[C@@H]2CC[C@@]2(C)[C@H]1CC[C@]2(C)O [Oxandrolone]	0.974
OC(Cc1ccccc1Cl)(Cn1nc[nH]c1=S)C1(Cl)CC1 (centres undefined)	0.937
NCC1(CC(=O)O)CCCCC1 [Gabapentin]	1.03
CC(C)C[C@H]1C(=O)N2CCC[C@H]2[C@]2(O)O[C@](NC(=O)[C@@H]3C=C4c5cccc6[nH]c(Br)c(c56)C[C@H]4N(C)C3)(C(C)C)C(=O)N12 [Bromocryptine mesylate]	1.03
NCC(O)c1ccc(O)cc1 (centres undefined) [Octopamine hydrochloride]	1.11
NCC(CC(=O)O)c1ccc(Cl)cc1 (centres undefined) [Baclofen]	1.09
CC1(C)C(C=C(Cl)Cl)C1C(=O)OC(C#N)c1cccc(Oc2ccccc2)c1 (mixture of isomers)	0.971
C#CCN1C(=O)COc2cc(F)c(N3C(=O)C4=C(CCCC4)C3=O)cc21	1.01
CN1COCN(Cc2cnc(Cl)s2)/C1=N\[N+](=O)[O-]	1.03
CCNC1(c2cccs2)CCCCC1=O (centres undefined) [Tiletamine hydrochloride]	0.955
Cc1cc(C(C#N)c2ccc(Cl)cc2)c(Cl)cc1NC(=O)c1cc(I)cc(I)c1O (centres undefined)	1.07

test system: Klebsiella aerogenes DSM 30053; test: as above; conditions: 20 µM; incubation time: 27 h, anaerobic, 37 °C
Summary of the method: as §1

Compound	fold change of Putrescine concentration
CS(=O)(=O)NC(=O)c1cc(Oc2ccc(C(F)(F)F)cc2Cl)ccc1[N+](=O)[O-]	1.01
C#C[C@]1(O)C=C[C@H]2[C@@H]3CCC4=CC(=O)CC[C@@H]4[C@H]3CC[C@@]21CC [Gestodene]	0.993
ClC1C(Cl)C(Cl)C(Cl)C(Cl)C1Cl (centres undefined)	1
CCOC(=O)OC1=C(c2cc(C)ccc2C)C(=O)N[C@]12CC[C@@H](OC)CC2	1
N#Cc1cc(Br)c(O)c(Br)c1	0.978
O=C(CCCN1CCC2(CC1)C(=O)NCN2c1ccccc1)c1ccc(F)cc1 [Spiperone]	1.01
CNC(=O)Oc1cccc(/N=C/N(C)C)c1	1
CN(C)C(CSS(=O)(=O)O)CSS(=O)(=O)O	0.999
CN1[C@@H]2C[C@@H](OC(=O)[C@H](CO)c3ccccc3)C[C@H]1[C@@H]1O[C@@H]12 [Scopolamine hydrochloride]	0.965
COP(=S)(OC)Oc1nc(Cl)c(Cl)cc1Cl	1.02
C#CCN(C)[C@H](C)Cc1ccccc1 [Selegiline hydrochloride]	0.975
C[N+]1(C)CCCC(OC(=O)C(O)(c2ccccc2)c2ccccc2)C1 (centres undefined) [Mepenzolate bromide]	1.02
CCNc1nc(Cl)nc(NC(C)C)n1	0.971
CCc1cc(C)cc(CC)c1-c1c(OC(=O)C(C)(C)C)n2n(c1=O)CCOCC2	1.01
COP(=O)(NC(C)=O)SC (centres undefined)	1
CC[C@H]1CCC[C@H](O[C@H]2CC[C@H](N(C)C)[C@@H](C)O2)[C@@H](C)C(=O)C2=C[C@@H]3[C@@H](C=C(C)[C@@H]4C[C@@H](O[C@@H]5O[C@@H](C)[C@H](OC)[C@@H](OC)[C@H]5OC)C[C@@H]34)[C@@H]2CC(=O)O1.CC[C@H]1CCC[C@H](O[C@H]2CC[C@H](N(C)C)[C@@H](C)O2)[C@@H](C)C(=O)C2=C[C@H]3[C@@H]4C[C@H](O[C@@H]5O[C@@H](C)[C@H](OC)[C@@H](OC)[C@H]5OC)C[C@H]4C=C[C@H]3C2CC(=O)O1	0.991
C[C@@H]1C[C@@H]([C@H](O)CC2CC(=O)NC(=O)C2)C(=O)[C@@H](C)C1 [Cycloheximide]	1.03
c1ccc2c(c1)cc1ccc3cccc4ccc2c1c34 [Benzo[a]pyrene]	1.01
N#Cc1sc2c(=O)c3ccccc3c(=O)c=2sc1C#N	1.01

Compound	fold change of Putrescine concentration
Cc1cccc2sc3nncn3c12	0.997
CCC1(C)CC(=O)NC(=O)C1 [Bemegride]	0.981
CCOP(=S)(OCC)Oc1cc(C)nc(C(C)C)n1	1
CN1CCN(C(=O)OC2c3nccnc3C(=O)N2c2ccc(Cl)cn2)CC1 (centres undefined) [Zopiclone]	1.02
CO[C@]12C[C@@H](COC(=O)c3cncc(Br)c3)CN(C)[C@@H]1Cc1cn(C)c3cccc2c13 [Nicergoline]	0.99
CCOP(=S)(OCC)Oc1nc(Cl)c(Cl)cc1Cl	1.01
C[N+](C)(C)CCCCCCCCCC[N+](C)(C)C [Decamethonium bromide]	0.933
C[C@]12COC(=O)C[C@@H]1CC[C@@H]1[C@@H]2CC[C@@]2(C)[C@H]1CC[C@]2(C)O [Oxandrolone]	0.991
OC(Cc1ccccc1Cl)(Cn1nc[nH]c1=S)C1(Cl)CC1 (centres undefined)	0.96
NCC1(CC(=O)O)CCCCC1 [Gabapentin]	1
CC(C)C[C@H]1C(=O)N2CCC[C@H]2[C@]2(O)O[C@](NC(=O)[C@@H]3C=C4c5cccc6[nH]c(Br)c(c56)C[C@H]4N(C)C3)(C(C)C)C(=O)N12 [Bromocryptine mesylate]	0.98
NCC(O)c1ccc(O)cc1 (centres undefined) [Octopamine hydrochloride]	1.02
NCC(CC(=O)O)c1ccc(Cl)cc1 (centres undefined) [Baclofen]	0.988
CC1(C)C(C=C(Cl)Cl)C1C(=O)OC(C#N)c1cccc(Oc2ccccc2)c1 (mixture of isomers)	1.02
C#CCN1C(=O)COc2cc(F)c(N3C(=O)C4=C(CCCC4)C3=O)cc21	1.01
CN1COCN(Cc2cnc(Cl)s2)/C1=N\[N+](=O)[O-]	1.01
CCNC1(c2cccs2)CCCCC1=O (centres undefined) [Tiletamine hydrochloride]	1.01
Cc1cc(C(C#N)c2ccc(Cl)cc2)c(Cl)cc1NC(=O)c1cc(I)cc(I)c1O (centres undefined)	1.03
